Tests used:
Assay in all cases: PBM binding z-score (relative to random genomic background probes); higher = stronger binding; sequences stand for … in GC…GCGATTGACAGCGTAGAATGAAGG
[1] = tested on: RARb homodimer (NR concentration 270 nM)
In short: (§1)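 For binding z-scores, the reference was random background probes on custom Agilent 4×180K protein-binding microarrays. These arrays were incubated 1 h with ligand-free nuclear receptor dimers in PBS pH 7.4, 2% milk, 0.02% Triton X-100, 1 mM DTT, 0.2 mg/mL BSA and 0.4 mg/ml salmon testes DNA. Fluorescence was scanned after antibody detection of each partner (one per run) and regression-normalized.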

[2] = tested on: RARg:RXRa (NR concentration 270 nM, RXRa partner concentration 90 nM)
In short: as §1

[3] = tested on: RARg homodimer (NR concentration 270 nM)
In short: as §1

[4] = tested on: RXRa DBDmut IVT, anti-RXR (DBD mutation: RXRa K156A/R161A, NR concentration 90 nM)
In short: as §1

[5] = tested on: RXRa homodimer (NR concentration 180 nM)
In short: as §1

[6] = tested on: THRa:RXRa (NR concentration 90 nM, RXRa partner concentration 90 nM)
In short: as §1

[7] = tested on: THRa homodimer (NR concentration 90 nM)
In short: as §1

[8] = tested on: VDR homodimer (NR concentration 270 nM)
In short: as §1

TCTTGTTGATCAACAGGAGGTTAAGAAAGATCGA
PBM binding z-score [1]: 0.286
PBM binding z-score [2]: 0.304
PBM binding z-score [3]: 0.198
PBM binding z-score [4]: 0.0758
PBM binding z-score [5]: 0.644
PBM binding z-score [6]: 0.723
PBM binding z-score [7]: -0.731
PBM binding z-score [8]: -0.304

TCTTGTAGATCAGCAGGTTAAGAAGGCTGGCCAA
PBM binding z-score [1]: 0.175
PBM binding z-score [2]: 0.0178
PBM binding z-score [3]: -0.229
PBM binding z-score [4]: 0.672
PBM binding z-score [5]: 0.428
PBM binding z-score [6]: 0.192
PBM binding z-score [7]: -0.361
PBM binding z-score [8]: -0.0588

CGTCCAAGATCAGCAGGTCAGTGAAAGCGACGTG
PBM binding z-score [1]: 2.09
PBM binding z-score [2]: 1.01
PBM binding z-score [3]: 1.51
PBM binding z-score [4]: 0.253
PBM binding z-score [5]: 0.844
PBM binding z-score [6]: 1.11
PBM binding z-score [7]: 0.018
PBM binding z-score [8]: 0.137

CAAACTAGGTCACCGGAAGGTGAAAGTCCGCATG
PBM binding z-score [1]: 4.38
PBM binding z-score [2]: 6.41
PBM binding z-score [3]: 5.87
PBM binding z-score [4]: 1.3
PBM binding z-score [5]: 4.7
PBM binding z-score [6]: 4.01
PBM binding z-score [7]: 2.37
PBM binding z-score [8]: 0.904

AGAATGAGGTTGTTAAGATCAGGGAATTGCGGTC
PBM binding z-score [1]: 0.126
PBM binding z-score [2]: 0.00616
PBM binding z-score [3]: -0.0271
PBM binding z-score [4]: 1.17
PBM binding z-score [5]: 0.15
PBM binding z-score [6]: 0.608
PBM binding z-score [7]: 0.246
PBM binding z-score [8]: 0.542

ATAGCAAGGTGATCGTGAGGTCGTTGATACTAAC
PBM binding z-score [1]: 1.29
PBM binding z-score [2]: 2.12
PBM binding z-score [3]: 0.811
PBM binding z-score [4]: 0.231
PBM binding z-score [5]: 1.31
PBM binding z-score [6]: 3.2
PBM binding z-score [7]: 1.8
PBM binding z-score [8]: 1.97

CCGGCTAGGTCATGGTCAGCTAATCTACAGTATG
PBM binding z-score [1]: 3.33
PBM binding z-score [2]: 4.11
PBM binding z-score [3]: 4.99
PBM binding z-score [4]: 1.48
PBM binding z-score [5]: 3.01
PBM binding z-score [6]: 2.99
PBM binding z-score [7]: 1.57
PBM binding z-score [8]: 0.619

— the supplement of paper PMC6555819
